Screening data (PubChem BioAssay)
MARV entry inh: qHTS for inhibitors of binding or entry into cells for Marburg Virus; Marburg virus pseudotyped entry inhibition, cell reporter; AID 540276, 2011; hit rate 1.8% among 300,000; Potency, µM (highest dose often 37.8 µM), inactives show top-dose activity change, negative = inhibition, most hits filed as inhibitors; calls by dose curve; tested in HEK293 cells; further: potency means the concentration at half of the fitted maximal effect
FMDV inh: High Throughput Screening for Foot and Mouth Disease Virus Antivirals. FMDV antiviral cell-based qHTS. Potency, µM (highest dose often 57.9 µM), for the others: at the highest dose activity change, negative = inhibition, most hits filed as inhibitors. hit rate 1.2% among 410,000. AID 1159524, 2015; calls by dose curve; tested in HEK293T cells; further: read-out not given here; potency means the concentration at half of the fitted maximal effect; nearly all actives have a fitted effect of over 45% in size
LASV entry inh: qHTS for Inhibitors of binding or entry into cells for Lassa Virus; Lassa virus pseudotype entry inhibition, cell reporter; hit rate 1.2% among 300,000; AID 540256, 2011; Potency, µM (doses to about 37.9 µM), for inactives: at the top dose activity change, negative = inhibition, usual class: inhibitors; calls by dose curve; tested in HEK293 cells; further: potency means the concentration at half of the fitted maximal effect; nearly all actives have a fitted effect of over 50% in size
HCMV inh: qHTS Assay for inhibitors of the human cytomegalovirus (HCMV); HFF cells, HCMV-luciferase reporter, 72 h; stronger effect = lower value; activity change, negative = inhibition, % at 57.5 µM; hit rate 4.5% among 410,000; AID 1259415, 2018; in the data active means activity change below about -60%; inconclusive means no clear call, values can overlap the other calls; inactive means above about -39%
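After 16 h attachment at 37C, HFF cells received test compound and HCMV-luciferase (1 PFU/cell); reporter luminescence read 72 h later, data normalized against buffer-only and known inhibitor Salinomycin.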
Active calls of the source: *; u = inconclusive; x = no result shown; ! = repeats disagree; [ ] = another dose, or the depositor's remark. Compounds with a hit are over-represented: about 6.2% of the library has one in this group of screens. On the % scale 0 is the no-effect control and ±100 the full control effect.

SMILES	MARV entry inh	FMDV inh	LASV entry inh	HCMV inh
CCCCc1ccc(C(=O)N/C(=C\c2ccc(C)cc2)C(=O)NC2CCCCC2)cc1	x	-1%	16%[46.1 µM]	10
Cn1c(=O)n(C)c2cc([N+](=O)[O-])c(N3CCN(S(=O)(=O)c4ccc5ccccc5c4)CC3)cc21	u	x	-29%	-35
O=C(Nc1ccc(Br)cc1F)c1cc(S(=O)(=O)NC2CCCCC2)ccc1F	x	15%	u	0
O=C(NCC1CCCO1)C1=CC2=NC(=S)N(c3ccccc3)C(=O)C2C=C1 (stereo unspecified)	-14%	x	x	x
Cc1ccc(C)n1C1C(=O)N(Cc2ccc(C(C)C)cc2)c2ccc(OC(F)(F)F)cc21 (stereo unspecified)	x	x	x	-27
CS(=O)(=O)c1ccc(Nc2cc3c(cn2)cc(-c2ccccc2)n3Cc2ccccc2)cc1	x	x	x	-28
CC(C)(C)c1ccc(OCC(=O)N2CCN(c3ccccn3)CC2)cc1	x	-27%	x	-94*
COc1ccccc1C=NN=C(NN=Cc1ccccc1OC)NN=Cc1ccccc1OC	u	u	13µM*	26
COc1ccc(NC(=O)CN(Cc2ccccc2)S(=O)(=O)c2ccc3nc(C)sc3c2)cc1	x	-21%	-15%[46.1 µM]	-10
COC(=O)c1cc(Nc2nc3ccccc3nc2NS(=O)(=O)c2ccc(C)cc2)ccc1Cl	u	-4%	10%[46.1 µM]	-106*
O=C(Nc1ccccn1)NC1CCCCC1	u	28%	12%	22
COc1ccc(CN(C)C(=O)c2ccc(Oc3ccccc3)cc2)cc1F	u	-10%	u	10
Cc1ccc(/C=C/C(=O)c2ccc(O)cc2)cc1	u	12%	8.9µM*	-7
Cc1nc2c3cccnc3nn2c(C)c1CCC(=O)NCc1ccccc1Cl	u	-8%	20%[46.1 µM]	-6
Cc1cc(S(=O)(=O)NCc2ccccc2)ccc1OCC(=O)Nc1cccc([N+](=O)[O-])c1	12µM*	-20%	u	-8
C=C(C)C(=O)Nc1cccc(C2=NOC3(C2)C[C@@H](C(N)=O)N(C(=O)/C(C)=C/C)C3)c1 (stereo partly specified)	x	5%	x	-32
Nc1nc(NCCc2ccccc2)nc(NCc2ccccc2)c1[N+](=O)[O-]	5%	0%	x	-3
COc1ccc(NS(=O)(=O)c2ccc3c(c2)CC(C)N3C(=O)C2CCC2)cc1OC (stereo unspecified)	x	u	u	-78*
COc1ccc(NC(=O)CN(C)S(=O)(=O)c2ccc3nc(C)sc3c2)cc1Cl	-2%[46.1 µM]	u	-2%[46.1 µM]	-69*
N#C/C(=N\Nc1cccc(C(F)(F)F)c1)C(=O)c1ccsc1	x	12%	x	-97*
O=C(O)c1ccc2c(c1)C(=O)N(c1cccc(C(=O)/C=C/c3ccccc3)c1)C2=O	16%[14.2 µM]	25µM*	14%	134
c1ccc2nc(-c3ccc(N4CCOCC4)cc3)ccc2c1	2.3µM*	-1%	3.7µM*	-27
CN(C)CCCNc1nc2sc3c(c2c(=O)n1CCc1ccccc1)CCCCC3	7.1µM*	-7%	u	u
Cc1cc(C)n2nc(C(=O)OCC(=O)NNC(=O)c3ccccc3)nc2n1	x	-12%	x	-61*
S=c1[nH]nc(COc2ccccc2)n1/N=C/C=C/c1ccccc1	33%	-2%	u	-20
SMILES	MARV entry inh	FMDV inh	LASV entry inh	HCMV inh
COc1cccc(NC(=O)C2(C)CCN2C(C)C)c1OC (stereo unspecified)	x	-20%	x	-6
COc1cccc2sc(Nc3nnc(-c4cccs4)o3)nc12	u	5%	u	-86*
Cc1cc(SCC(=O)c2ccc3c(c2)OCO3)nc2ccccc12	23%	45%	-3%	-28
Cc1nc2c(c(SCC(=O)Nc3ccccc3C(F)(F)F)n1)CCC2	10%[46.1 µM]	0%	u	u
CCc1nc(Nc2ccc(OC)c(OC)c2)c2nnn(Cc3ccccc3Cl)c2n1	u	25µM*	u	u
COc1ccc(-c2cc(C(F)(F)F)n3nc(C(=O)Nc4cc(Cl)cc(Cl)c4)cc3n2)cc1	0%[46.1 µM]	-18%	-2%[46.1 µM]	14
COc1cc(/C=N\n2nnnc2N)ccc1O	10%	x	x	x
COc1ccccc1N1CCN(C(=O)CCc2c(C)nn(-c3ccc(N4CCCC4)nn3)c2C)CC1	x	-26%	-3%[46.1 µM]	11
CC(C)NC(=O)N1CCC(c2nc3ccccc3s2)CC1	x	-5%	x	41
CC12CN3CC(C)(CN(C1)C3c1ccc([N+](=O)[O-])o1)C2=O (stereo unspecified)	-23%	-9%	-6%	-37
Cc1ccn2c(NC(=O)C(C)(C)Oc3ccc(Cl)cc3)c(-c3cccs3)nc2c1	u	-21%	u	-60*
COCCNC(=O)CSCc1c(F)cccc1Cl	0%	x	20%	26
Fc1ccc(CNc2nc(-c3ccccc3)cc(C(F)(F)F)n2)cc1	-16%[46.1 µM]	-28%	0%[46.1 µM]	-8
Cc1ccc(S(=O)(=O)NCCc2csc(-c3cccc(F)c3)n2)cc1	x	-3%	-1%[46.1 µM]	-24
COc1ccc2c(c1)c(=O)c(C(=O)c1ccc(Cl)cc1)cn2CC(=O)Nc1ccc2c(c1)OCCO2	1%[46.1 µM]	u	-2%[46.1 µM]	22
CCN(CC(=O)Nc1c(F)cccc1F)C(=O)CSCC(=O)Nc1ccc(OC)cc1	22%	-2%	21%	u
COC(=O)c1sc(NC(=O)c2cc(-c3ccccc3)nc3ccccc23)c(C#N)c1C	u	3.2µM*	u	-97*
COc1ccc(-c2c3c(=O)n(C)c(=O)n(C)c3cn2-c2cc(OC)ccc2OC)cc1	13µM*	0%	u	-23
NCCOc1ccc(C23CC4CC(CC(C4)C2)C3)cc1	x	u	x	-85*
Clc1ccc(CN2C3=NCCCN3c3ccccc32)cc1Cl	u	-24%	u	-84*
CN(C)C(=O)C(CCN1CCC(O)(c2ccc(Cl)cc2)CC1)(c1ccccc1)c1ccccc1	4.1µM*	-18%	4.1µM*	-25
CCOc1ccc(S(=O)(=O)N2CCCCC2)cc1NC(=O)Cc1ccccc1	x	-25%	x	-38
COc1cccc(NC(=O)CCc2nc(-c3ccc(C(C)(C)C)cc3)no2)c1	u	u	u	-82*
CC(=O)OC1CC[C@@]2(C)C3=CC(=O)[C@]4(C)C(CC5OC6(OCC(C)CC6Br)C(C)C54)C3CC[C@H]2C1 (stereo partly specified)	x	3%	x	x
Cc1cc(NC(=O)CCCN2C(=O)/C(=C\c3cccs3)SC2=S)no1	u	-13%	17%	-34
CCCCOc1ccccc1NC(=O)Cn1c(-c2nonc2N)nc2ccccc21	u	-12%	u	-78*
Cc1ccc(NC(=O)C2(C)CCN2C(=O)Cc2ccc(-c3ccccc3)cc2)cc1 (stereo unspecified)	x	u	x	-63*
COc1cc(NS(C)(=O)=O)ccc1Nc1c2ccccc2nc2ccccc12	0.73µM*	-18%	0.58µM*	-97*
O=C(CNC(=O)C12CC3CC(CC(C3)C1)C2)N1CCN(S(=O)(=O)/C=C/c2ccccc2)CC1	-17%	40µM*	u	-72*
